{
  "source": "PubChem BioAssay (NCATS)",
  "note": "Records with an inconclusive call do not appear. A call without a number means that no potency is given here. Active and inactive are the calls of the source. Unless noted, the call rests on the fitted dose curve; in most records, active means well fitted cell-killing curve with a large enough effect; inconclusive means small, poorly fitted or top-dose-only effect; inactive means flat fitted curve, though single readings scatter. Potency means the concentration at half of the fitted maximal effect.",
  "data": [
    {"test": "NCATS anti-infectives library activity on HEK293 viability as a counter-qHTS vs the C. elegans viability qHTS (AID 1745854);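 further: HEK293 cells exposed to compounds for 24 hr before the viability read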", "details": "HEK293 viability counter-screen; series mostly up to 41.8 µM", "method_in_brief": "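Counter-screen for cytotoxicity: HEK293, 24 hr, 37C, compounds up to 41.7 uM final (a dilution series, 1:5). Readout CellTiter-Glo luminescence, 10 min RT. Digitonin control, 83.3 uM final.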", "values": [
      {"smiles": "Cc1cn([C@H]2C=C[C@@H](CO)O2)c(=O)[nH]c1=O", "Potency": "inactive"},
      {"smiles": "O=C1c2c(O)ccc(O)c2C(=O)c2c(NCCNCCO)ccc(NCCNCCO)c21", "Potency": "12.6 µM (active)"},
      {"smiles": "Nc1nc2c(ncn2COC(CO)CO)c(=O)[nH]1", "Potency": "inactive"},
      {"smiles": "NS(=O)(=O)c1cc2c(cc1Cl)NCNS2(=O)=O", "Potency": "inactive"},
      {"smiles": "O=c1[nH]cc(F)c(=O)[nH]1", "Potency": "inactive"},
      {"smiles": "COc1ccc(C2CNC(=O)C2)cc1OC1CCCC1", "note": "(centres undefined)", "Potency": "inactive"},
      {"smiles": "NC(=O)NO", "Potency": "inactive"},
      {"smiles": "O=C(CCCN1CCC(O)(c2ccc(Cl)cc2)CC1)c1ccc(F)cc1", "Potency": "inactive"},
      {"smiles": "CC1(C)O[C@H]2CC(=O)OC[C@]23[C@H]2CC[C@@]4(C)[C@H](c5ccoc5)OC(=O)[C@H]5O[C@]54[C@]2(C)C(=O)C[C@@H]13", "Potency": "inactive"},
      {"smiles": "COc1ccccc1OCC(O)CN1CCN(CC(=O)Nc2c(C)cccc2C)CC1", "note": "(centres undefined)", "Potency": "inactive"},
      {"smiles": "OCCN(CCO)c1nc(N2CCCCC2)c2nc(N(CCO)CCO)nc(N3CCCCC3)c2n1", "Potency": "inactive"},
      {"smiles": "CC(=O)OCC(CCn1cnc2cnc(N)nc21)COC(C)=O", "Potency": "inactive"},
      {"smiles": "CC(C)(C)C(=O)Oc1ccc(S(=O)(=O)Nc2ccccc2C(=O)NCC(=O)O)cc1", "Potency": "inactive"},
      {"smiles": "CC(C)Cc1ccc(C(C)C(=O)O)cc1", "note": "(centres undefined)", "Potency": "inactive"},
      {"smiles": "Cc1cn([C@H]2C[C@H](N=[N+]=[N-])[C@@H](CO)O2)c(=O)[nH]c1=O", "Potency": "inactive"},
      {"smiles": "COc1cc2nc(N3CCN(C(=O)C4COc5ccccc5O4)CC3)nc(N)c2cc1OC", "note": "(centres undefined)", "Potency": "inactive"},
      {"smiles": "NC12CC3CC(CC(C3)C1)C2", "Potency": "inactive"},
      {"smiles": "CN(C)CCCN1c2ccccc2CCc2ccc(Cl)cc21", "Potency": "inactive"},
      {"smiles": "CC(C)(Oc1ccc(C2CC2(Cl)Cl)cc1)C(=O)O", "note": "(centres undefined)", "Potency": "inactive"},
      {"smiles": "Nc1ccn([C@H]2CC[C@@H](CO)O2)c(=O)n1", "Potency": "inactive"},
      {"smiles": "C[C@H]1c2cccc(O)c2C(O)=C2C(=O)[C@]3(O)C(O)=C(C(N)=O)C(=O)[C@@H](N(C)C)[C@@H]3[C@@H](O)[C@@H]21", "Potency": "inactive"}
    ]},
    {"test": "NCATS anti-infectives library activity on the primary C. elegans qHTS viability assay (AID 1745855; calls by dose curve)", "details": "C. elegans worm area imaging, day 7; series mostly up to 41.8 µM", "method_in_brief": "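GFP read-out by 488 nm laser cytometry at day 0, 3 and 7, gated on object perimeter, area and peak intensity, scored viability of PE254-GFP-FLuc worms exposed to compound in S medium with bacterial capsules at 21 °C.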", "values": [
      {"smiles": "CN(C)C(=O)C(CCN1CCC(O)(c2ccc(Cl)cc2)CC1)(c1ccccc1)c1ccccc1", "Potency": "inactive"},
      {"smiles": "O=c1[nH]cc(F)c(=O)[nH]1", "Potency": "6.48 µM (active)"},
      {"smiles": "O=C(CCCN1CCC(O)(c2ccc(Cl)cc2)CC1)c1ccc(F)cc1", "Potency": "inactive"},
      {"smiles": "OCCN(CCO)c1nc(N2CCCCC2)c2nc(N(CCO)CCO)nc(N3CCCCC3)c2n1", "Potency": "0.816 µM (active)"},
      {"smiles": "CC(=O)OCC(CCn1cnc2cnc(N)nc21)COC(C)=O", "Potency": "inactive"},
      {"smiles": "OCCN1CCN(CCCN2c3ccccc3Sc3ccc(C(F)(F)F)cc32)CC1", "Potency": "inactive"},
      {"smiles": "COc1cc2nc(N3CCN(C(=O)C4COc5ccccc5O4)CC3)nc(N)c2cc1OC", "note": "(centres undefined)", "Potency": "23 µM (active)"},
      {"smiles": "C[C@H]1c2cccc(O)c2C(O)=C2C(=O)[C@]3(O)C(O)=C(C(N)=O)C(=O)[C@@H](N(C)C)[C@@H]3[C@@H](O)[C@@H]21", "Potency": "1.15 µM (active)"}
    ]}
  ]
}
